From PubChem BioAssay
CYP2C9 activ – increases human cytochrome P450 2C9 activity. recombinant CYP2C9, luciferin-H conversion, luminescence; hits give high values; factor 1 = untreated enzyme, 0 = blocked. hit rate 1.4% among 96,000. P11712. activation factor at 5 µM;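 active = activation factor of 2 or more for CYP2C9 at a 5 µM dose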;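 also: 0 = sulfaphenazole-blocked wells and 1 = vehicle-only wells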
PTK2B oligo ant – blocks oligomerization of human Pyk2 in cells; Q293 cells, Pyk2 FERM NanoBiT luminescence; hits give low values; z-score (the deposit names both 25 µM and 10 µM); hit rate 0.83% among 99,000; AID 1347419;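 active = Z-score of -3 or lower, scaled per plate to the spread of control and sample wells; inactive = z-score above -3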;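 also: negative z-score means lost luminescence so less FERM oligomerization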
Target sequence (Q14289 whole entry, looked up): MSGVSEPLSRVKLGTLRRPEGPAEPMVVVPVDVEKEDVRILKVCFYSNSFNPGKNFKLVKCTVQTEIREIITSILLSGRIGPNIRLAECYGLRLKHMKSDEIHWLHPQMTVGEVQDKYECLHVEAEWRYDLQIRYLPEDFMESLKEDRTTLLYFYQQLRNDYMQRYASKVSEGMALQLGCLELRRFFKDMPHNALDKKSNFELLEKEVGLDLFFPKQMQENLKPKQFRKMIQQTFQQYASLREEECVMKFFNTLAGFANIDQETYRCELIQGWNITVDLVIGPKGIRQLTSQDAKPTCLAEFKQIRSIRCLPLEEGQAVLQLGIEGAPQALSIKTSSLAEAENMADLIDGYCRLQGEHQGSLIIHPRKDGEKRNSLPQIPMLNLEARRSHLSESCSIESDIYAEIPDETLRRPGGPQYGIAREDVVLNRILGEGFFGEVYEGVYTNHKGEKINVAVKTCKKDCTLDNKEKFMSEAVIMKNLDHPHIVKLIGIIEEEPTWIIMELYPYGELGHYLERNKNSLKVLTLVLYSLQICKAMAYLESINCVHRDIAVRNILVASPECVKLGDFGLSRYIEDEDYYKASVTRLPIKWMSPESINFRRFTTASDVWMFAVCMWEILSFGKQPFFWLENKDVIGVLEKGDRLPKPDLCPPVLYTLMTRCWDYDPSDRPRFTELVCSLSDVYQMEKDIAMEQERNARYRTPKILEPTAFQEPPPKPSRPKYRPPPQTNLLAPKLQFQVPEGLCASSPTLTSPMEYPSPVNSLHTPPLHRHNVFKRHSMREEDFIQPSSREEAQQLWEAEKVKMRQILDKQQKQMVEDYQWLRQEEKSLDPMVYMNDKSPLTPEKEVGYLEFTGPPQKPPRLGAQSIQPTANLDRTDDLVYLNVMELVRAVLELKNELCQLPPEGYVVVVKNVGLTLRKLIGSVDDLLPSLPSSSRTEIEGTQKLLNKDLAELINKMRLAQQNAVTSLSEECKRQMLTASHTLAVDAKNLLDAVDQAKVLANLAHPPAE
CYP2C19 activ – increases human CYP2C19 enzyme activity | 96,000 tested, under 10 active | activation factor at 5 µM | P33261 | recombinant CYP2C19, luciferin-H EGE luminescence; hits give high values; 0 = fully inhibited enzyme, 1 = untreated enzyme | AID 1025;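 active = activation factor of at least 2 at 5 µM in the primary screen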;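 also: 0 = wells with 2.5 mM tranylcypromine and 1 = vehicle-only wells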
CYP2C19 inh – human CYP2C19 inhibition; P33261; CYP2C19 Supersomes, luciferin-H EGE luminescence, 30 min; inhibition, % at 5 µM; hit rate 21% among 96,000; AID 778;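 active = CYP2C19 inhibition above a set limit at 5 µM in the primary screen, cut at about 50% in these data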;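 also: plate controls were negative control wells for no effect and 2.5 mM tranylcypromine positive control for full effect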
CYP2C9 inhib – human CYP2C9 inhibition | hit rate 20% among 96,000 | CYP2C9 Supersomes, luciferin-H conversion, luminescence | inhibition, % at 5 µM;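 active = blocking of liver enzyme CYP2C9 beyond about 50% at 5 µM, limit read from the data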
The depositor's hits bear a star. Sampled rows, rich in hits. Any-hit rate of the full collection: about 28%.

What do the screens show for `COc1ccc2c3c(cccc13)OCC2=O`?
CYP2C9 activ: 0.6; PTK2B oligo ant: 0.18; CYP2C19 activ: 0.5; CYP2C19 inh: 51*; CYP2C9 inhib: 40

How did CC([NH2+][O-])C(C)(C)NO (stereo not drawn) do in these assays?
CYP2C9 activ: 1.1; PTK2B oligo ant: -0.69; CYP2C19 activ: 1.1; CYP2C19 inh: -10; CYP2C9 inhib: -7

What do the screens show for `COC(=O)c1cc(=O)n(CCc2ccc(OC)c(OC)c2)c(=Nc2ccc(F)c(Cl)c2)s1`?
CYP2C9 activ: 0.2; CYP2C19 activ: 0.4; CYP2C19 inh: 57*; CYP2C9 inhib: 76*

How did CCOc1ccc(CN2CCC(C(=O)N3CCN(c4ccccc4F)CC3)CC2)cc1OC do in these assays?
CYP2C9 activ: 1; PTK2B oligo ant: 0.82; CYP2C19 activ: 1.2; CYP2C19 inh: -15; CYP2C9 inhib: -4

What do the screens show for `CCOC(=O)c1[nH]cc(-c2ccccc2)c1N1CCOCC1`?
CYP2C9 activ: 0.7; PTK2B oligo ant: -0.09; CYP2C19 activ: 0.1; CYP2C19 inh: 93*; CYP2C9 inhib: 31

Results for CN(C)c1ccc(CNC(=O)CN(C)S(=O)(=O)c2cccc3cccnc23)cc1 ?
CYP2C9 activ: 0.6; CYP2C19 activ: 0.3; CYP2C19 inh: 70*; CYP2C9 inhib: 44

How did CCOC(=O)c1cnc(SCC(=O)Nc2cc(OC)ccc2OC)nc1N do in these assays?
CYP2C9 activ: 0.6; PTK2B oligo ant: -0.36; CYP2C19 activ: 0.8; CYP2C19 inh: 17; CYP2C9 inhib: 38

What do the screens show for `CCOC(=O)C1=C(c2ccccc2)NC(=O)NC1c1ccc(OCC#N)c(OC)c1` (stereo not drawn)?
CYP2C9 activ: 0.8; PTK2B oligo ant: -0.86; CYP2C19 activ: 0.8; CYP2C19 inh: 17; CYP2C9 inhib: 16

What do the screens show for `CCN(c1ccc(NC(=O)CSc2nnc3nc(C)cc(C)n23)cc1)C(C)C`?
CYP2C9 activ: 0.9; PTK2B oligo ant: 1.1; CYP2C19 activ: 0.9; CYP2C19 inh: 10; CYP2C9 inhib: 11

How did Cc1cc(C)n(S(=O)(=O)c2cccc(Cl)c2Cl)n1 do in these assays?
CYP2C9 activ: 0.7; PTK2B oligo ant: -0.3; CYP2C19 activ: 0.5; CYP2C19 inh: 54*; CYP2C9 inhib: 26

Results for CC1CCc2cc(F)ccc2N1C(=O)CSc1nnc2c(n1)[nH]c1ccc(F)cc12 (stereo not drawn) ?
CYP2C9 activ: 0.4; PTK2B oligo ant: -2.3; CYP2C19 activ: 0.2; CYP2C19 inh: 77*; CYP2C9 inhib: 57*

What do the screens show for `Cc1c(C(=O)NC2=NCCS2)oc2ccccc12`?
CYP2C9 activ: 0.9; PTK2B oligo ant: 1.2; CYP2C19 activ: 0.4; CYP2C19 inh: 61*; CYP2C9 inhib: 12

What do the screens show for `Cc1ccc(NC(=O)C2CCCN(S(=O)(=O)c3cccs3)C2)cc1` (stereo not drawn)?
CYP2C9 activ: 0.7; PTK2B oligo ant: 0.36; CYP2C19 activ: 0.8; CYP2C19 inh: 19; CYP2C9 inhib: 30

How did Cc1onc(-c2ccccc2Cl)c1C(=O)Nc1ccc(S(=O)(=O)N2CCCC2)cc1 do in these assays?
CYP2C9 activ: 0.3; CYP2C19 activ: 0.7; CYP2C19 inh: 30; CYP2C9 inhib: 75*

How did O=C(c1cc(-c2ccncc2)nc2ccccc12)N1CCN(S(=O)(=O)/C=C/c2ccccc2)CC1 do in these assays?
CYP2C9 activ: 0.2; PTK2B oligo ant: -1.1; CYP2C19 activ: 0.4; CYP2C19 inh: 58*; CYP2C9 inhib: 80*

What do the screens show for `N#Cc1nc(-c2ccco2)oc1NCc1cccnc1`?
CYP2C9 activ: 0.9; PTK2B oligo ant: -0.24; CYP2C19 activ: 0.6; CYP2C19 inh: 37; CYP2C9 inhib: 15

How did CN(CC(=O)Nc1ccc2c(c1)OCCO2)S(=O)(=O)c1cccc2cccnc12 do in these assays?
CYP2C9 activ: 0.1; CYP2C19 activ: 0.2; CYP2C19 inh: 78*; CYP2C9 inhib: 94*

What do the screens show for `CN(CC(=O)Nc1cccc2ccccc12)c1ccc(S(=O)(=O)N2CCOCC2)cn1`?
CYP2C9 activ: 0.8; PTK2B oligo ant: 0.67; CYP2C19 activ: 1.1; CYP2C19 inh: -15; CYP2C9 inhib: 20

Results for C=CCn1c(=O)c2ccccc2n2c(SCC(N)=O)nnc12 ?
CYP2C9 activ: 1.1; PTK2B oligo ant: 0.58; CYP2C19 activ: 1.1; CYP2C19 inh: -11; CYP2C9 inhib: -10

How did CSCc1c(C(=O)NC2CCCc3ccccc32)oc2ccccc12 (stereo not drawn) do in these assays?
CYP2C9 activ: 0.4; PTK2B oligo ant: -0.42; CYP2C19 activ: 1.2; CYP2C19 inh: -15; CYP2C9 inhib: 55*

How did Cc1ccc(-c2nnc(-c3ccc(NC(=O)c4ccco4)cc3)o2)cc1 do in these assays?
CYP2C9 activ: 0.2; PTK2B oligo ant: 0.71; CYP2C19 activ: 0.3; CYP2C19 inh: 67*; CYP2C9 inhib: 79*

What do the screens show for `Cc1cc(C)nc(SCc2nnc(SCC(=O)NCc3ccco3)n2-c2ccccc2)n1`?
CYP2C9 activ: 0.4; PTK2B oligo ant: 0.06; CYP2C19 activ: 0.6; CYP2C19 inh: 44; CYP2C9 inhib: 60*

How did Cc1nc2ccc(NS(=O)(=O)c3ccc(C)c(C)c3)cc2s1 do in these assays?
CYP2C9 activ: 0.2; PTK2B oligo ant: 0.66; CYP2C19 activ: 0.7; CYP2C19 inh: 33; CYP2C9 inhib: 77*

How did Cc1[nH]c(=O)[nH]c(=O)c1S(=O)(=O)N1CCCC(C(=O)NCc2ccccc2Cl)C1 (stereo not drawn) do in these assays?
PTK2B oligo ant: 0.66

What do the screens show for `O=C(CSc1ncn(-c2ccccc2)n1)Nc1nc2ccccc2s1`?
CYP2C9 activ: 0.4; PTK2B oligo ant: -0.74; CYP2C19 activ: 0.4; CYP2C19 inh: 65*; CYP2C9 inhib: 65*

Results for CC(=O)OC12CC3CC(C1)C(=NO)C(C3)C2 ?
CYP2C9 activ: 1.1; PTK2B oligo ant: -0.07; CYP2C19 activ: 1.1; CYP2C19 inh: -8; CYP2C9 inhib: -14

Results for COc1ccc(OCc2n[nH]c(=S)o2)cc1 ?
CYP2C9 activ: 0.1; PTK2B oligo ant: 0.58; CYP2C19 activ: 0.9; CYP2C19 inh: 14; CYP2C9 inhib: 89*

How did Cc1ccc(OCCSCc2nc3ccccc3[nH]2)cc1 do in these assays?
CYP2C9 activ: 0.4; PTK2B oligo ant: 1.4; CYP2C19 activ: 0.4; CYP2C19 inh: 59*; CYP2C9 inhib: 63*

What do the screens show for `O=C(Nc1nc2ccc(S(=O)(=O)N3CCCCC3)cc2s1)C1CCCO1` (stereo not drawn)?
CYP2C9 activ: 0.2; PTK2B oligo ant: -1.8; CYP2C19 activ: 0.9; CYP2C19 inh: 7; CYP2C9 inhib: 77*

What do the screens show for `CC(=O)c1cccc(-n2nnnc2SCC(=O)N2CCCC2)c1`?
CYP2C9 activ: 1.2; PTK2B oligo ant: 0.29; CYP2C19 activ: 1.1; CYP2C19 inh: -11; CYP2C9 inhib: -21

Results for COc1cc([C@H]2[C@@H]3CCCC[C@]3(O)CCN2Cc2ccccc2F)ccc1O ?
CYP2C9 activ: 0.6; PTK2B oligo ant: -0.35; CYP2C19 activ: 0.2; CYP2C19 inh: 83*; CYP2C9 inhib: 37

How did Clc1ccc(/C=C/c2nc3ccccc3[nH]2)cc1 do in these assays?
CYP2C9 activ: 0.8; PTK2B oligo ant: -0.55; CYP2C19 activ: 0.6; CYP2C19 inh: 36; CYP2C9 inhib: 15
